ClpP mod – qHTS Assay for Activators of ClpP; ATP-dependent Clp protease proteolytic subunit (Bacillus subtilis (strain 168)), P80244; purified B. subtilis ClpP, FRET peptide cleavage, 20 min; Potency, µM (doses to about 57.5 µM), inactives show at the top dose activity change, negative = active; hit rate 1.9% among 340,000; active means well fitted falling curve with a large enough effect; inconclusive means small, poorly fitted or top-dose-only effect; inactive means no such curve, though single readings can be large or run the other way; further: potency means the concentration at half of the fitted maximal effect; the source files actives as falling curves though it sought activators and does not explain the sign; nearly all actives have a fitted effect of over 65% in size
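ClpP 10 microg/mL final, pH 8 Tris/KCl buffer with BSA, glycerol, Tween-20; compound pinned in; FRET-FV substrate; RT 20 min; Ex320/Em430; ΔFRET vs ADEP 5.8 microM, DMSO, no enzyme.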
DRD3 agonist – qHTS of D3 Dopamine Receptor Agonist: qHTS; D3R DiscoveRx beta-arrestin cells, luminescence, 90 min; D(3) dopamine receptor (Homo sapiens), P35462; hit rate 0.58% among 410,000; max activation, %; in the data active means max activation above about 30%; further: 0% is about no effect
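Cells at 1500/well, incubated overnight, then treated with pinned compounds (dopamine as control) for 90 min at 37 degrees C. DiscoveRx reagent added for 30 - 60 minutes at room temperature; luminescence read.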
HEK293 tox – qHTS of GLP-1 Receptor Inverse Agonists: Cytotox Screen; HEK293 cAMP-luciferase reporter cells, luminescence, 24 h; Potency, µM (titrated, usually from 38.3 µM), without a hit: at the top dose activity change, negative = inhibition, actives largely listed as inhibitors; hit rate 0.13% among 410,000; AID 624418, 2012;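 further: loss of luciferase light is scored as toxicity; potency means the concentration at half of the fitted maximal effect; on the % scale 0 is the no-effect control and ±100 the full control effect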
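Here, cytotoxicity is scored as loss of luminescence. The MLSMR collection was tested on cells seeded in medium containing 10% Nu serum, with a 24 hr compound exposure preceded by 12 hours of culture.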
GLP1R inv ag – qHTS of GLP-1 Receptor Inverse Agonists (Inhibition Mode). Glucagon-like peptide 1 receptor (Homo sapiens), P43220. HEK293 GLP-1R CRE-luciferase, luminescence, 24 h; GLP-1R form is constitutively active. Potency, µM (top dose mostly 38.3 µM), for the others: top-dose activity change, negative = inhibition, actives largely listed as inhibitors. hit rate 1.6% among 410,000. AID 624417, 2012; further: potency means the concentration at half of the fitted maximal effect; on the % scale 0 is the no-effect control and ±100 the full control effect; nearly all actives have a fitted effect of over 55% in size
Target sequence (P43220 whole entry, looked up): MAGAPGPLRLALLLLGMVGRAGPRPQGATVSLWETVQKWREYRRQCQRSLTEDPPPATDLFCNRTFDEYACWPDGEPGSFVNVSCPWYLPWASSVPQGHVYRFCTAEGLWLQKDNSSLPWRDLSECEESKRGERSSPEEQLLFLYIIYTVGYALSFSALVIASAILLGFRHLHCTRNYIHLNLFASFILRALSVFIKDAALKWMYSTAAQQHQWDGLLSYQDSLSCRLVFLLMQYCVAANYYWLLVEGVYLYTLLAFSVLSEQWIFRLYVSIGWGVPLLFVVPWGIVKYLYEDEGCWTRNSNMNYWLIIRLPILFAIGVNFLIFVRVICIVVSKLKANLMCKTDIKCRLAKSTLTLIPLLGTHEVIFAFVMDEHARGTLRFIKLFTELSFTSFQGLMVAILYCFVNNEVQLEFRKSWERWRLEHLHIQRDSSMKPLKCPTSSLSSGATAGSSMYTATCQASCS
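Stable HEK293 clone (constitutively active GLP-1R + cAMP-response luciferase); 200 cells/uL plated, 12 h pre-culture, compound 24 hr, 37 deg C/5% CO2; detection reagent 12 min RT; luminescence.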
GLP-1R agonist – qHTS of GLP-1 Receptor Agonists; Glucagon-like peptide 1 receptor (Homo sapiens), P43220; HEK293 GLP-1R CRE-luciferase, luminescence, 4-6 h; cells express a hypersensitive GLP-1R form; Potency, µM (doses to about 45.6 µM), inactives show top-dose activation, hits mostly activators; hit rate 0.007% among 380,000; AID 624172, 2012; further: potency means the concentration at half of the fitted maximal effect; % of control where 0% means no effect
D3 antag – qHTS of D3 Dopamine Receptor Antagonist: qHTS; hit rate 2.5% among 360,000; AID 652054, 2013; D3R cells, DiscoveRx beta-arrestin luminescence, antagonist mode; stronger effect = lower value; max response, negative = inhibition, %; in the data active means max response below about -50%; inconclusive means no clear call, values can overlap the other calls; further: on the % scale 0 is the no-effect control and ±100 the full control effect
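Cells expressing the human receptor were seeded at 1500 cells/well, incubated overnight at 37 degrees C in 5% CO2, then exposed to library compounds with dopamine controls for 90 minutes at 37 degrees C before luminescent detection.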
* marks the source's active call; other numbers are inactive results; ? = inconclusive; . = no result shown; [ ] = dose if it differs, or a comment. This is a sample that favours compounds with a hit; in the whole collection about 5.7% have one here. Unless noted, the call rests on the fitted dose curve; in most records, active means well fitted curve in the direction sought with a large enough effect; inconclusive means small, poorly fitted or top-dose-only effect, or another doubt; inactive means no such curve, though single readings can be large; an effect the other way counts as inactive or inconclusive.

SMILES	ClpP mod	DRD3 agonist	HEK293 tox	GLP1R inv ag	GLP-1R agonist	D3 antag
COc1ccc(S(=O)(=O)N2CCCCC2)cc1NC(=O)CSc1nnc(C2CC2)n1C	0.0%	0.3	4.5%	10.7%	-1.8%	-11.8
Cc1ccc(N(Cc2ccccc2)C(=O)c2ccc(Cl)c(S(=O)(=O)N3CCOCC3)c2)cc1	1.4%	-6.2	7.6%	11.2µM*	1.7%	11.4
N#Cc1cc(NC(=O)c2ccc(Cl)cc2)ccc1Sc1ccccc1	-4.1%	-15.7	-0.1%	-12.2%	0.0%	0.0
NC(=S)NN=Cc1nccc2c(C(F)(F)F)cccc12	-4.9%	-18.6	?	1.26µM*	2.7%	?
O=c1[nH]c(=S)[nH]c2c1C(c1ccc(F)cc1)OC(CCC(F)(F)F)C2 (stereo not drawn)	-0.8%	8.5	4.9%	4.4%	-2.2%	0.1
c1ccc(CN2CCN(CCOCCOc3ccc4c(c3)CCC4)CC2)cc1	-0.1%	-15.1	-3.9%[7.66 µM]	-29.6%[7.66 µM]	-0.7%	?
CC(Oc1cc2oc(=O)cc(-c3ccccc3)c2cc1Cl)C(=O)NCC1CCC(C(=O)O)CC1 (stereo not drawn)	-13.0%	2.6	3.0%	35.7%	5.2%	24.4
CC(=O)Nc1ccc(NC(=O)C(C)OC(=O)CNS(=O)(=O)/C=C/c2ccc(C)cc2)cc1 (stereo not drawn)	-3.0%	1.8	8.5%	1.2%	-4.8%	-53.6*
CCc1cccc(C)c1NC(=O)C1=C(C)C(=O)OC12CCC(C)CC2 (stereo not drawn)	0.9%	-6.2	0.0%	-5.3%	.	.
CN1CCN(CCCN2c3ccccc3Sc3ccccc32)CC1	.	-26.0	.	.	-5.3%	.
O=C(Nc1ccc(F)cc1)C(c1cccc(F)c1)N1CCN(c2ccncc2)CC1 (stereo not drawn)	1.8%	-2.6	1.0%	12.0%	.	12.5
S=C(Nc1ccccc1Cl)N(Cc1cccnc1)Cc1ccco1	.	5.2	11.2%	-1.2%	10.0%	16.1
CCOC(=O)c1[nH]c2ccc(OCC)cc2c1NC(=O)CN1CCC2(CC1)OCCO2	25.1µM*	0.7	9.4%	19.5%	5.5%	-3.4
Cc1cc(C)c(C(=O)OCC(=O)Nc2cccc(S(=O)(=O)N3CCCCC3)c2)c(C)c1	0.6%	4.8	10.0%	?	-0.1%	13.4
COc1cc(/C=N/NC(=O)c2cc(-c3cccs3)nc3ccccc23)ccc1O	-20.6%	9.5	-14.7%	11.6%	14.4%	53.3
Cc1ccc(Cn2c(C(C)Nc3nc(-c4ccc(F)cc4)cs3)nc3cc(Cl)c(Cl)cc32)cc1 (stereo not drawn)	-6.6%	-16.0	-24.1%	11.2µM*	-6.4%	0.0
COc1ccc(C2c3[nH]c4ccc(OC)cc4c3CCN2C(=O)Nc2ccccc2)cc1 (stereo not drawn)	-26.9%	-18.0	-15.5%	5.62µM*	.	.
Clc1ccc2nc(C(Cl)(Cl)Cl)[nH]c2c1	0.1%	-1.2	7.9%	1.4%	?	-16.3
CCCNC(=O)NS(=O)(=O)c1cnccc1Sc1ccc(Cl)c(Cl)c1	22.4µM*	9.9	-5.9%	17.1%	-2.1%	-53.4*
COc1cccc(C(=O)O[C@H]2[C@H](Cc3ccccc3)NS(=O)(=O)[C@H]3C[C@@H]4C=C[C@]23O4)c1	-11.8%	-4.1	6.6%	7.3%	2.6%	-52.4*
Cc1c(Cl)cccc1NC(=O)Nc1nnc(N(C)C2CCCCC2)s1	-2.3%	2.7	16.8%	5.0%	.	.
O=C1OCCN1C(=O)[C@H]1[C@H](c2ccc(F)cc2)C(c2cccc(Cl)c2)=NN1c1ccc(Br)cc1	4.8%	-0.4	396.5%	8.91µM*	-3.8%	14.5
CCCCn1nnnc1C1(C)CCC(=O)N1Cc1cccnc1 (stereo not drawn)	0.3%	4.2	6.2%	9.7%	1.8%	28.4
